These results are taken from PubChem BioAssay (EPA / NIEHS).

The term AC50 denotes the concentration giving half of the maximal activity seen.

Inconclusive results are not listed. Active and inactive are the calls of the source. How the source made its calls, unless noted: active means hit-call score of the fitted dose curve at least 0.9, where 1 is the maximum; inactive means score below 0.9.

One assay can be described thus: ACEA_ER_80hr: ACEA Biosciences xCELLigence Real-Time Cell Analysis on Estrogen Receptor Agonism for Proliferation (AID 2282667; active means hit-call score of the fitted dose curve at least 0.9, where 1 is the maximum). To be noted: T47D proliferation, impedance (xCELLigence), 80 h. The method, boiled down: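 Real-time electrical impedance tracked growth of the human breast line T47D, with the 80 h post-dosing value used. Dosing spanned eight 1:4 steps down from a 100 uM final top concentration, run in duplicate.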
`CCC(Cc1c(I)cc(I)c(N)c1I)C(=O)O` (stereo unspecified): the AC50 was 15.5 µM (active).
In the case of `C=C(C)CCCC`, the molecule was called inactive.
As for `OCC(F)(F)C(F)(F)C(F)(F)C(F)(F)C(F)(F)C(F)(F)CO`, the AC50 is 0.291 µM (active).
With `C[C@]12CC[C@H]3C(=CCc4cc(O)ccc43)[C@@H]1CCC2=O`, the AC50 is 0.00143 µM (active).
With `Oc1ccc(C2(c3ccc(O)c(C4CCCCC4)c3)CCCCC2)cc1C1CCCCC1`, the call was inactive.
`O=C(O)CCC(F)(F)C(F)(F)C(F)(F)C(F)(F)C(F)(F)C(F)(F)C(F)(F)F`: the molecule was classed as inactive.
For the molecule `NCC(F)(F)C(F)(F)C(F)(F)C(F)(F)C(F)(F)C(F)(F)F`, the molecule was called inactive.
`CC(C)C(=O)OCc1ccccc1`: the result was inactive.
As for `CO[Si](C)(CCC(F)(F)C(F)(F)C(F)(F)C(F)(F)C(F)(F)C(F)(F)F)OC`, the molecule was called inactive.
Regarding `CCCCCCCCCc1ccc(OCCO)cc1`, the AC50 is 0.278 µM (active).
As for `FC(F)(F)C(F)(F)C(F)(F)C(F)(F)C(F)(F)C(F)(F)C(F)(F)CCI`, the result was inactive.
In the case of `C[Si](C)O[Si](C)C`, the call was inactive.
In the case of `Cc1cnccn1`, the molecule was called inactive.
On to `NCC(F)(F)C(F)(F)C(F)(F)C(F)(F)C(F)(F)C(F)(F)C(F)(F)C(F)(F)F`, for which the result was inactive.
For the molecule `OCC(F)(F)C(F)(F)C(F)(F)CO`, the outcome was inactive.
Take `CN(C)C(C)(C)CO`: the concentration at half-maximal activity (AC50) is 50 µM (active).
Consider `Nc1cc([N+](=O)[O-])cc(Cl)c1O`, for which the call was inactive.
Still for that read-out and setting: under `CCCCCCCCCCCCC[N+](C)(C)Cc1ccccc1` stands “inactive”; under `OCCCc1cccnc1`, “inactive”.
On to `O=C(Cl)C(F)(F)C(F)(F)C(F)(F)C(F)(F)C(F)(F)C(F)(F)C(F)(F)F`, for which the AC50 was 19.7 µM (active).
For `Cc1cc(C)c(O)c(C(C)(C)C)c1`, the molecule was classed as inactive.
As for `CCC(=O)OC(C)c1ccccc1` (stereo unspecified), the result was inactive.
On the same count and under the same terms, under `COc1ccccc1C=O` stands “inactive”; under `O=c1cccc[nH]1`, “inactive”; under `CCCCCCCCCCCC(=O)Cl`, “inactive”.
`CCN=C1C=CC(=C(c2ccc(N(CC)CC)cc2)c2ccc(N(CC)CC)cc2)c2ccccc21`: the molecule was classed as inactive.
`NC(=O)C(F)(F)C(F)(F)C(F)(F)F`: the call was inactive.
Regarding `CC(C)CC=C(C=O)c1ccccc1`, the AC50 is 24.1 µM (active).
On the same count and under the same terms, the result for `OCC(F)(F)C(F)(F)C(F)(F)C(F)(F)C(F)(F)C(F)(F)C(F)(F)C(F)(F)CO` reads 0.188 µM (active).
In the case of `F[Si-2](F)(F)(F)(F)F`, the molecule was classed as inactive.
Consider `NC(=O)C(F)(F)C(F)(F)C(F)(F)C(F)F`, for which the call was inactive.
In the case of `O=C(O)C(F)(F)OC(F)(F)C(F)(F)OC(F)(F)C(F)(F)OC(F)(F)F`, the AC50 is 13.2 µM (active).
For `CCCCC(CC)COC(=O)c1ccc(N(C)C)cc1` (stereo unspecified), the call was inactive.
Consider `CCCCCCCCCCCCCC[P+](CCCC)(CCCC)CCCC`, for which the AC50 was 0.0203 µM (active).
As for `C=CCOC(=O)CC(C)C`, the outcome was inactive.
On the same count and under the same terms, the result for `O=C=Nc1cccc2c(N=C=O)cccc12` reads “inactive”.
In the case of `CC(O)C#CC(C)O` (stereo unspecified), the molecule was classed as inactive.
Same read-out and setting: the result for `CCOCN(C(=O)CS(=O)(=O)O)c1c(C)cccc1CC` reads “inactive”.

A short description of the next assay: ATG_CRE_CIS: Attagene CIS-FACTORIAL HepG2 Assay for human cAMP Responsive Element (CRE) binding protein 3 (AID 2282926). To be noted: HepG2 CRE cis-reporter, Attagene multiplexed mRNA; actives raise or lower the signal. The method, boiled down: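 Human liver HepG2, transient MRTU transfection, 24 h compound exposure. Total RNA → oligo(dT) RT → PCR → 6-FAM primer extension → HpaI cut → CE. Activity called both directions vs DMSO.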
As for `CCC(Cc1c(I)cc(I)c(N)c1I)C(=O)O` (stereo unspecified), the molecule was classed as inactive.
`C=C(C)CCCC`: the call was inactive.
On to `OCC(F)(F)C(F)(F)C(F)(F)C(F)(F)C(F)(F)C(F)(F)CO`, for which the result was inactive.
The same measure, in the same setting: under `C[C@]12CC[C@H]3C(=CCc4cc(O)ccc43)[C@@H]1CCC2=O` stands “inactive”; under `Oc1ccc(C2(c3ccc(O)c(C4CCCCC4)c3)CCCCC2)cc1C1CCCCC1`, “inactive”; under `O=C(O)CCC(F)(F)C(F)(F)C(F)(F)C(F)(F)C(F)(F)C(F)(F)C(F)(F)F`, “inactive”.
For the molecule `NCC(F)(F)C(F)(F)C(F)(F)C(F)(F)C(F)(F)C(F)(F)F`, the molecule was classed as inactive.
On to `CC(C)C(=O)OCc1ccccc1`, for which the molecule was classed as inactive.
`CO[Si](C)(CCC(F)(F)C(F)(F)C(F)(F)C(F)(F)C(F)(F)C(F)(F)F)OC`: the molecule was classed as inactive.
Turning to `CCCCCCCCCc1ccc(OCCO)cc1`, the concentration at half-maximal activity (AC50) is 22.8 µM (active).
Regarding `FC(F)(F)C(F)(F)C(F)(F)C(F)(F)C(F)(F)C(F)(F)C(F)(F)CCI`, the molecule was classed as inactive.
Regarding `C[Si](C)O[Si](C)C`, the call was inactive.
Regarding `Cc1cnccn1`, the molecule was classed as inactive.
On the same count and under the same terms, under `NCC(F)(F)C(F)(F)C(F)(F)C(F)(F)C(F)(F)C(F)(F)C(F)(F)C(F)(F)F` stands “inactive”; under `OCC(F)(F)C(F)(F)C(F)(F)CO`, “inactive”; under `CN(C)C(C)(C)CO`, “inactive”.
With `Nc1cc([N+](=O)[O-])cc(Cl)c1O`, the call was inactive.
Regarding `CCCCCCCCCCCCC[N+](C)(C)Cc1ccccc1`, the call was inactive.
Consider `OCCCc1cccnc1`, for which the result was inactive.
With `O=C(Cl)C(F)(F)C(F)(F)C(F)(F)C(F)(F)C(F)(F)C(F)(F)C(F)(F)F`, the outcome was inactive.
Regarding `Cc1cc(C)c(O)c(C(C)(C)C)c1`, the outcome was inactive.
For `CCC(=O)OC(C)c1ccccc1` (stereo unspecified), the molecule was classed as inactive.
Regarding `COc1ccccc1C=O`, the call was inactive.
`O=c1cccc[nH]1`: the molecule was called inactive.
As for `CCCCCCCCCCCC(=O)Cl`, the call was inactive.
For `CCN=C1C=CC(=C(c2ccc(N(CC)CC)cc2)c2ccc(N(CC)CC)cc2)c2ccccc21`, the AC50 was 1.17 µM (active).
On to `NC(=O)C(F)(F)C(F)(F)C(F)(F)F`, for which the call was inactive.
For the molecule `CC(C)CC=C(C=O)c1ccccc1`, the result was inactive.
For the molecule `OCC(F)(F)C(F)(F)C(F)(F)C(F)(F)C(F)(F)C(F)(F)C(F)(F)C(F)(F)CO`, the molecule was classed as inactive.
Still for that read-out and setting: the result for `F[Si-2](F)(F)(F)(F)F` reads “inactive”; that for `NC(=O)C(F)(F)C(F)(F)C(F)(F)C(F)F`, “inactive”; that for `O=C(O)C(F)(F)OC(F)(F)C(F)(F)OC(F)(F)C(F)(F)OC(F)(F)F`, “inactive”.
Regarding `CCCCC(CC)COC(=O)c1ccc(N(C)C)cc1` (stereo unspecified), the molecule was called inactive.
Take `CCCCCCCCCCCCCC[P+](CCCC)(CCCC)CCCC`: the half-maximal activity concentration (AC50) is 0.758 µM (active).
With `C=CCOC(=O)CC(C)C`, the outcome was inactive.
With `O=C=Nc1cccc2c(N=C=O)cccc12`, the call was inactive.
Consider `CC(O)C#CC(C)O` (stereo unspecified), for which the result was inactive.
Same read-out and setting: the result for `CCOCN(C(=O)CS(=O)(=O)O)c1c(C)cccc1CC` reads “inactive”.
